Screening results (PubChem BioAssay)
Wnt act = Wnt/beta-catenin pathway activators, primary screen, cell-based, plate reader, single point; Wnt/beta-catenin reporter cell assay, activator; activation, % at 9.35 µM; 1.2% of 300,000 active; AID 743398, 2014; in the data active means activation above about 30%, passing the limit was not always enough; inconclusive means no clear call, values can overlap the other calls;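 further: 0% = neutral control wells and 100% = positive control wells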
MITF act = activators of MITF-driven TRPM1 promoter reporter, primary screen, cell-based, SK-MEL-5, luciferase, single point. SK-MEL-5 TRPM1-promoter luciferase, 24 h; % of positive control, neutral wells = 0. activation, % at 12.5 µM. 0.75% of 300,000 active. AID 588334, 2011;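 active means mean activation of at least 80% with every replicate also reaching 80%; inconclusive means mean reaches 80% but some replicate falls short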;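 further: 0% = neutral control wells and 100% = parthenolide positive control wells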
SMARCA2 act = SMARCA2 (BRM) function activators, primary screen, cell-based, luminescence, high throughput; activation, % at 9.1 µM; 1% of 370,000 active; MG213 cells, MMTV-luciferase reporter, dexamethasone, overnight; in the data active means activation above about 7.8%;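 further: 0% = vehicle wells and 100% = reference activator wells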
MLL AF4-AF9 inh = inhibitors of AF4 peptide binding to AF9, primary screen, biochemical, AlphaScreen, biotin-AF4 peptide, FLAG-AF9, single point | AID 651704, 2012 | inhibition, % at 10 µM | 0.47% of 350,000 active;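 active means every replicate reaching a set inhibition limit, whatever the replicate mean, cut at about 25% in these data; inconclusive means mean inhibition reaches that limit but some replicates miss it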;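 further: 0% = plate neutral control median and 100% = total signal loss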
esBAF inh = Bmi1 luciferase reporter increase in mESCs, primary screen, esBAF inhibitor project, mouse ES cells, Bmi1 luciferase knock-in, single point; 2% of 350,000 active; 24 h; 100% = twice the neutral-well signal; reporter increase, % at 12.5 µM; in the data active means activation above about 40%; inconclusive means no clear call, values can overlap the other calls;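 further: 0% = median of the plate's neutral control wells and 100% = double that signal; a rise in the Bmi1 reporter signal indicates esBAF inhibition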
FGF22 binding = binders of human FGF22 protein, primary screen, FGF22 synaptogenesis inhibitor project, biophysical, thermal shift, single point; Fibroblast growth factor 22 (Homo sapiens), Q9HCT0; recombinant FGF22 thermal shift, SYPRO orange fluorescence; percent of sucrose octasulfate shift, DMSO zero; activity (Tm shift, normalised), % at 9.99 µM; 1.5% of 340,000 active; AID 651658, 2012;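 active means mean Tm shift, scaled 0 neutral to 100 positive control, at about 1.3% or above, every replicate too, limit read from the data; inconclusive means no clear call, values can overlap the other calls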
Target sequence (Q9HCT0 whole entry, looked up): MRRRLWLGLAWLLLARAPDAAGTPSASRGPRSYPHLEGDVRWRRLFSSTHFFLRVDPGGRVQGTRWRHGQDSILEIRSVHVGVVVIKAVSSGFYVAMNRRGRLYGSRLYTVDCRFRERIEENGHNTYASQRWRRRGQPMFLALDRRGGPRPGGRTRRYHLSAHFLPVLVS
SMARCA2 conf = SMARCA2 (BRM) function activators, confirmation, cell-based, luminescence, triplicate; shares compounds with SMARCA2 act; MG213 cells, MMTV-luciferase with dexamethasone, overnight; MG213 cells expressing E1A, Rb sequestered; DMSO wells 0%, reference activator 100%; activation, % at 9.1 µM; 30% of 3,500 active;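 active means activation above its plate's cutoff, the mean activation of tested wells plus 3 SD, cut at about 7.9% in these data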
GAL4-VP16 Luc = GAL4-VP16 luciferase reporter activation, counter-screen for SMARCA2 (BRM) activator project, cell-based, pG5luc, luminescence, high throughput; AID 686939, 2013; shares compounds with SMARCA2 act; 41% of 3,500 active; activation, % at 9.1 µM; HEK293 GAL4-VP16 pG5luc reporter; scaled: DMSO wells 0%, SAHA wells 100%;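 active means activation above the solvent-only control well mean plus 3 SD, averaged across control plates, cut at about 5.2% in these data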
The depositor's hits bear a star; ? = inconclusive; . = no result given. Most compounds without a hit are left out; they make up all but 4.3% or so of the library.

SMILES	Wnt act	MITF act	SMARCA2 act	MLL AF4-AF9 inh	esBAF inh	FGF22 binding	SMARCA2 conf	GAL4-VP16 Luc
CCNC(=O)[C@@H]1[C@@H](CO)[C@@H]2Cn3c(ccc(-c4ccccc4)c3=O)[C@@H]2N1Cc1ccccn1	.	.	.	-0.3	1.2	-0.4	.	.
C=CCN=Cc1c(C)[nH]n(-c2ccccc2)c1=O	18.4	39.8	8.5*	0.2	.	0.2	0.6	6.2*
CC(=O)Nc1cccc(NC(=O)CSc2ncc(C(=O)Nc3ccc(F)cc3)c(=O)n2C)c1	-1.3	-48.1	-1.4	0.7	6.2	0.0	.	.
Cc1ccnc(NC(=O)Cn2cc([N+](=O)[O-])cn2)c1	7.6	7.1	16.1*	0.0	.	-0.2	7.4	5.8*
OCCN(Cc1ccccc1)Cc1ccc(Cl)cc1Cl	-7.0	4.3	8.2*	.	-5.2	.	-2.6	-0.7
COc1ccc(-c2nc3c(C(=O)NCCN(C)C)cccc3c3ccccc23)cc1	0.6	.	12.0*	18.5	.	-0.2	26.3*	1.2
C[C@@H]1CCCCO[C@@H](CN(C)CC2CCCCC2)[C@H](C)CN([C@@H](C)CO)C(=O)c2cc(NC(=O)CCCCCC(=O)Nc3ccccc3N)ccc2O1	.	.	.	-3.0	8.5	0.0	.	.
O=C(CS(=O)c1ccc(C(F)(F)F)cc1[N+](=O)[O-])Oc1ccccc1 (stereo not drawn)	24.6	-87.1	15.6*	.	.	.	-14.6	4.2
O=C(Nc1ccc(NC(=O)c2ccco2)nc1)c1cccnc1	24.9	23.9	8.7*	.	.	.	9.1*	11.8*
Cc1ccc(NC(=O)/C=C/c2ccc([N+](=O)[O-])s2)c(C)c1	-7.9	-109.9	1.4	2.0	.	0.0	.	.
COc1ccc(-c2nc3nc(C)c(Cc4ccccc4)c(=O)n3[nH]2)cc1	.	7.9	8.1*	.	5.7	.	2.6	3.4
CCOC(=O)[C@]12CCCC3=C1N(CCC3)C(=O)[C@@H](CC(=O)NCCc1ccccc1OC)C2	.	.	-3.1	.	.	.	.	.
O=C(Nc1nc2ccccc2n1CCN1CCCC1)c1ccc(Cl)cc1	2.9	.	9.1*	.	48.4*	.	18.1*	13.5*
O=C(C[C@@H]1CC[C@H]2[C@@H](COC[C@H](O)CN2CCC(F)(F)F)O1)NCC1CCCCC1	.	.	.	.	-6.0	-0.1	.	.
Cc1ccc2[nH]c3c(c2c1)CCC3=O	.	-6.4	1.2	.	10.8	.	.	.
Nc1c(C(=O)c2ccc(Br)cc2)oc2ccccc12	9.0	16.5	1.6	1.4	.	0.6	.	.
COc1ccc(-c2csc(C(O)c3ccc(F)cc3)n2)cn1 (stereo not drawn)	-0.3	.	8.1*	7.1	29.0	-0.5	2.0	2.0
O=C(Cc1cn2ccsc2n1)OCc1ccccc1	-2.0	40.7	0.7	.	13.1	.	.	.
O=[N+]([O-])c1ccccc1Nc1nc(-c2cccnc2)cs1	26.8	17.0	9.2*	2.9	34.2	-0.5	9.6*	7.7*
COc1cc(/C=C/c2nc3ccccc3c(=O)[nH]2)cc(OC)c1OC	9.4	23.5	0.5	3.7	27.6	-0.2	.	.
Cc1ccc(/C=C\c2nccc3c2[nH]c2ccccc23)cc1	-4.4	11.5	10.2*	-23.2	55.5*	1.0	7.6	8.1*
C[C@H]1CCCCO[C@@H](CN(C)C(=O)CCC(F)(F)F)[C@@H](C)CN([C@@H](C)CO)C(=O)c2cc(NS(=O)(=O)c3cn(C)cn3)ccc2O1	.	.	.	-1.2	5.5	-0.3	.	.
O=c1cc(-c2ccc3c(c2)OCO3)oc2ccccc12	21.0	55.0	17.5*	-0.4	27.9	0.1	6.4	7.3*
CCCc1nc2oc3c(NCCCN(C)C)ncnc3c2c2c1CCCC2	-1.4	.	19.2*	1.3	.	0.0	19.1*	1.1
CCOC(=O)c1nn(-c2ccc3c(c2)OCCO3)cc1O	26.7	82.4*	11.1*	-1.6	0.6	-0.3	8.3*	12.3*
SMILES	Wnt act	MITF act	SMARCA2 act	MLL AF4-AF9 inh	esBAF inh	FGF22 binding	SMARCA2 conf	GAL4-VP16 Luc
COc1cc(/C=C/C(=O)OCC(=O)N2CCCCCC2)ccc1OCC#N	-3.3	3.1	-0.6	-0.7	-2.9	0.2	.	.
CN1c2ccsc2/C(=N/NC(=O)c2c(F)cccc2F)CS1(=O)=O	-6.6	-12.0	-1.1	.	-15.5	.	.	.
Cc1ccc(-c2c(NC(=O)C3CC3)nc3ncccn23)cc1	.	.	0.0	.	.	.	.	.
Cc1cc2oc(C(=O)Nc3nonc3C)c(C)c2cc1C	?	119.7*	8.9*	0.9	76.8*	-0.2	7.3	11.0*
COc1ccc(-c2cc(CNc3nc(NC(C)C)nc4cc(-c5ccccc5)sc34)on2)cc1	-2.3	.	11.7*	1.6	-83.4	0.1	3.1	4.0
CC(CSc1n[nH]c(=S)s1)c1ccccc1 (stereo not drawn)	-2.2	-2.5	1.1	-4.7	19.3	-0.2	.	.
Cc1ccc(OCc2nnc(NC(=O)c3ccco3)s2)cc1	.	-4.4	-0.3	.	.	.	.	.
CCCn1c(C)cc(C(=O)COc2ncnc3sccc23)c1C	22.8	62.2	6.0	-24.1	28.9	0.2	.	.
c1ccc(-c2nnnn2-c2ccccc2)cc1	-0.3	-3.5	-1.8	-1.2	-6.8	0.0	.	.
CN(CCc1ccccc1)C(=O)c1cc2ccccn2n1	.	.	8.2*	.	.	.	5.1	6.0*
C[C@H](CO)N1C[C@H](C)[C@H](CN(C)Cc2ccc(Oc3ccccc3)cc2)Oc2ccc(NC(=O)CCN3CCOCC3)cc2C1=O	.	.	.	7.1	-3.0	-1.1	.	.
CCOC(=O)/C=C(\C)N1N=C(c2ccccc2)CC1c1ccccc1 (stereo not drawn)	19.8	43.8	8.3*	1.5	.	43.2*	2.8	9.2*
